Data reported in PubChem BioAssay (Tox21).
Inconclusive results are not listed. Calls of active or inactive are those of the source. Calls come from the whole dose curve.

Assay: p53 small molecule agonists, cell-based qHTS assay: qHTS cell viability counter screen (AID 1963581); note: nearly all actives have a fitted effect of over 45% in size
Conditions: p53RE-bla HCT-116 viability, ATP luminescence, 16 h; series mostly up to 66 µM; activity change, negative = cytotoxicity: at the top concentration
Text: National Center for Advancing Translational Sciences [NCATS]
Division of Preclinical Innovation [DPI]
U.S. Environmental Protection Agency [EPA]
National Institutes of Environmental Health Sciences [NIEHS]
National Toxicology Program [NTP]
U.S. Food and Drug Administration [FDA]
p53, a tumor suppressor protein, is activated following cellular insult, including DNA damage and other cellular stresses. The activation of p53 regulates cell fate by inducing DNA repair, cell cycle arrest, apoptosis, or cellular senescence. The activation of p53, therefore, is a good indicator of DNA damage and other cellular stresses. The CellSensor p53RE-bla HCT-116 cell line (Invitrogen) contains a stably integrated beta-lactamase reporter gene under control of the p53 response elements. The activation of the reporter gene under culture conditions can be detected by fluorescence intensity. This cell line was used to screen the Tox21 compound library in a 1536-well plate format and to identify agonists that activate the p53 signaling pathway. The cytotoxicity of the Tox21 compound library against the p53 RE-bla HCT-116 cell line was tested in parallel by measuring the intra cellular ATP content in the same wells.
Tox21 Assay Protocol Summary:
The p53RE-bla cells were dispensed at 4,000 cells/5 ul/well in 1536-well black wall/clear bottom plates using a Multidrop dispenser. After the assay plates were incubated at a 37 C/5% CO2 incubator for 5 hours, 23 nL of compounds dissolved in DMSO, positive controls or DMSO only was transferred to the assay plate by a pin tool. The plates were incubated at 37 C for 16 hours. After 1 uL of LiveBLAzerTM B/G FRET substrate was added using a Flying Reagent Dispenser, the plates were incubated at room temperature for 2 hours, and fluorescence intensity was measured by an Envision plate reader. For cell viability readout that measures cytotoxicity, 4 ul/well of CellTiter-Glo reagent was added into the assay plates using a Flying Reagent Dispenser. After 30 min incubation at room temperature, the luminescence intensity in the plates was measured using a ViewLux plate reader.
% is set by controls: 0 for no effect and ±100 for the full control effect; potency is the fitted concentration of half-maximal effect.

Compound | activity change, negative = cytotoxicity | Potency
Cc1ccsc1C(=CCCN1CCC[C@@H](C(=O)O)C1)c1sccc1C | 2.42% [at 30.3 µM] (inactive) | 
Nc1ccc(Oc2cccc(Oc3ccc(N)cc3)c2)cc1 | -14.9% (inactive) | 
CCCCN1C=CN(C)C1 | -5.52% [at 13.5 µM] (inactive) | 
C=CCCCC | 0% (inactive) | 
CC[N+]1(CC)CCC(=C(c2ccccc2)c2ccccc2)C1C (stereo not given) | 3.83% [at 30.3 µM] (inactive) | 
CC(CN1CC(=O)NC(=O)C1)N1CC(=O)NC(=O)C1 (stereo not given) | 0.451% (inactive) | 
CCC=O | 6.71% (inactive) | 
Cc1oc(-c2ccccc2)nc1CCOc1ccc(C[C@H](Nc2ccccc2C(=O)c2ccccc2)C(=O)O)cc1 |  | 20.4 µM (active)
CCCCCCCCCCCC[N+](C)(C)CCCCCCCCCCCC | 3.71% (inactive) | 
COC(C)OC | 0% (inactive) | 
C=CC(C)(CCC=C(C)C)OC(=O)c1ccccc1 (stereo not given) | 0.0358% (inactive) | 
CCOC(=O)OCC/C(SC(=O)OCC)=C(\C)N(C=O)Cc1cnc(C)nc1N | 1.15% [at 30.3 µM] (inactive) | 
C[C@H]1O[C@H](O[C@H]2[C@H](O)[C@@H](O)[C@@H](O[C@H]3[C@H](O)[C@@H](O)[C@H](O)O[C@@H]3CO)O[C@@H]2CO)[C@H](O)[C@@H](O)[C@@H]1N[C@H]1C=C(CO)[C@@H](O)[C@H](O)[C@H]1O | 0.254% [at 30.3 µM] (inactive) | 
CCCCCN=C(N)N/N=C/c1c[nH]c2ccc(OC)cc12 |  | 15.8 µM (active)
Cc1ccc(S(=O)(=O)NC(=O)NN2CC3CCCC3C2)cc1 (stereo not given) | -4.81% [at 30.3 µM] (inactive) | 
C=COCC1CCC(COC=C)CC1 (stereo not given) | -11% (inactive) | 
CC(=O)C(C)=O | 2.01% (inactive) | 
Cc1ccc(S)cc1 | 16.6% (inactive) | 
CCCCCCC/C=C/C=O | -13.6% (inactive) | 
CCCCCC(=O)OCC | 0.0427% (inactive) | 

Compound | activity change, negative = cytotoxicity | Potency
Cc1cc(=O)oc2cc(O[C@@H]3SC[C@@H](O)[C@H](O)[C@H]3O)ccc12 | -16.4% [at 30.3 µM] (inactive) | 
OCCC(F)(F)C(F)(F)C(F)(F)C(F)(F)C(F)(F)C(F)(F)C(F)(F)C(F)(F)F | -13.2% (inactive) | 
CCCC(C)c1ccccc1O (stereo not given) | -4.54% (inactive) | 
O=C(O)c1ccc2c(c1)nc(C(=O)NC1CCN(C3CC3)CC1)n2Cc1cc(-c2ccc(Cl)s2)on1 | 10.9% [at 13.5 µM] (inactive) | 
CCCCCCC(O)CCOC(C)=O (stereo not given) | -6.5% [at 172 µM] (inactive) | 
CCCCCCCC/C=C\CCCCCCCC(=O)OC | 12% (inactive) | 
O=C(O)c1cccc(Cl)n1 | 8.72% (inactive) | 
CN=C(NC#N)Nc1ccc(C2=NNC(=O)CC2C)cc1 (stereo not given) | 0.0021% [at 30.3 µM] (inactive) | 
Cc1ccc2c(c1[N+](=O)[O-])C(=O)c1ccccc1C2=O | -0.924% [at 30.3 µM] (inactive) | 
C[N+](C)(C)CCOC(=O)CCC(=O)OCC[N+](C)(C)C | 3.73% [at 30.3 µM] (inactive) | 
O=c1c(O)c(-c2ccc(O)cc2O)oc2cc(O)cc(O)c12 | 2.99% (inactive) | 
C=COCCCCO | 3.12% (inactive) | 
CCOC(=O)Cn1cccc1-c1nc(-c2ccc(OC)cc2)c(-c2ccc(OC)cc2)s1 | 1.57% [at 30.3 µM] (inactive) | 
COCCOC(=O)C1=C(C)NC(C)=C(C(=O)OC(C)C)C1c1cccc([N+](=O)[O-])c1 (stereo not given) | 4.67% [at 30.3 µM] (inactive) | 
NS(=O)(=O)c1ccc(Cl)c(S(N)(=O)=O)c1 | -0.179% [at 30.3 µM] (inactive) | 
CC(C)=CCOC(=O)c1ccccc1 | 6.73% (inactive) | 
CC(=O)c1cnccn1 | 16.3% (inactive) | 
O=C1c2ccccc2C(=O)N1CCl | 0% (inactive) | 
CCC(Cc1ccccc1)(C(=O)c1ccc(N2CCOCC2)cc1)N(C)C (stereo not given) | -21.6% (inactive) | 
CC(C)=CCC1=C(O)c2ccccc2C(=O)C1=O |  | 3.61 µM (active)
